# From PubChem BioAssay AID504432 (National Center for Advancing Translational Sciences (NCATS), 2011)
# Inconclusive results are not listed. The source made the active and inactive calls. The call rests on the fitted dose curve; in most records, active means well fitted inhibition curve with a large enough effect; inconclusive means small, poorly fitted or top-dose-only effect, or another doubt; inactive means flat fitted curve, though single readings scatter.
# Test: Confirmation Concentration-Response Assay for lipid storage modulators: for probe SAR round 2
# Conditions: Drosophila S3 cells, BODIPY lipid droplet fluorescence, 18-24 h
# Source text: NIH Molecular Libraries Probe Production Centers Network [MLPCN] NIH Chemical Genomics Center [NCGC] MLPCN Grant: 1 R03 MH085686-01 Assay Submitter (PI): Beller, Mathias; Max-Planck-Institut fur Biophysikalische Chemie NCGC Assay Overview: Storing lipids as a reservoir for energy or the anabolism of elementary metabolites is a common feature of probably all cells and is conserved from bacteria to humans. The universal cellular lipid storage organelle is the so-called lipid storage droplet (LD). Although ubiquitous, LDs share a simple structure composed of a hydrophobic core that harbors the storage lipids, which is shielded by a droplet-specific phospholipid monolayer to which proteins are attached. […]
# We dispensed 4 uL of cells at 1.25 x 10^6 cells/mL into LoBase Aurora COC 1,536-well plates (black walled, clear bottom) with a bottle-valve solenoid-based dispenser (Aurora) to obtain 5,000 cells/well. […] Fluorescence was detected by excitation of the fluorophores with a 488-nm laser on an Acumen Explorer (TTP Lab Tech). […] Cells were detected using channel 3 (575- 640 nm) with 5-um width and 100-um depth filters. The ratio of the total intensity in PMT channel 1 over total intensity of channel 3 was also calculated. […]
structure (smiles),measurement,value
CCC/C=C/C/C=C/C=C/C=N/NN=O,Potency,2.81 µM (active)
